According to the supplement of paper PMC7380943:
± gives the standard deviation of the averaged measurements.

Key:
[1] = test system: CLZ3 (HCA2 human fibroblast dual HR-NHEJ reporter); test: NHEJ repair efficiency (GFP+ cells) relative to control (log10 fold); higher = more non-homologous end joining; settings: 5 µM; doxycycline 0.5 ug/mL
[2] = test system: CLZ3 (HCA2 human fibroblast dual HR-NHEJ reporter); test: HR repair efficiency (tdTomato+ cells) relative to control (log10 fold); higher = more homologous recombination; settings: 5 µM; doxycycline 0.5 ug/mL
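For HR repair efficiency (tdTomato+ cells) relative to control in this document: compound given one day before doxycycline, which switches on I-SceI endonuclease expression to create double-strand breaks within the integrated reporter.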
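For NHEJ repair efficiency (GFP+ cells) relative to control in this document: compound given one day ahead of doxycycline, which switches on I-SceI endonuclease to cut the chromosomally integrated reporter and create DSBs.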

Row | Compound | NHEJ repair efficiency (log10) [1] | HR repair efficiency (log10) [2]
1 | COC(=O)C1=CO[C@@H](O[C@@H]2O[C@H](CO)[C@@H](O)[C@H](O)[C@H]2O)[C@@H]2[C@H](C)O[C@@H](O)C[C@H]12 [Morroniside] | 0.0778 | 0.186
2 | CC(=O)C1=C(O)C=C2Oc3c(C(C)=O)c(O)c(C)c(O)c3C2(C)C1=O (stereo in doubt) [Usnic Acid] | 0.00929 | 0.00791
3 | CC1(C)CC[C@]2(C(=O)O[C@@H]3O[C@H](CO)[C@@H](O)[C@H](O)[C@H]3O)CC[C@]3(C)C(=CC[C@@H]4[C@@]5(C)CC[C@H](O[C@@H]6O[C@H](C(=O)O)[C@@H](O)[C@H](O)[C@H]6O[C@@H]6O[C@H](CO)[C@@H](O)[C@H](O)[C@H]6O)C(C)(C)[C@@H]5CC[C@]43C)[C@@H]2C1 [Chikusetsusaponin V] | 0.0351 | 0.0384
4 | COc1cc(C2Oc3cc([C@H]4Oc5cc(O)cc(O)c5C(=O)[C@@H]4O)ccc3OC2CO)ccc1O (stereo not given in full) [Silymarin Ⅱ] | -0.124 | -0.127
5 | C=C1CCC[C@]2(C)C[C@]3(O)OC(=O)C(C)=C3C[C@@H]12 [Atractylenolide Ⅲ] | 0.0709 | 0.0176
6 | CC(C)(O)[C@@H]1CC[C@](C)([C@H]2[C@@H](O)C[C@@]3(C)[C@@H]4C[C@H](O)[C@H]5C(C)(C)[C@@H](O)CC[C@@]56C[C@@]46CC[C@]23C)O1 [Cycloastragenol] | -0.045 | 0.136
7 | CC(=O)O[C@H]1CC(=O)OC(C)(C)[C@@H]2CC(=O)[C@]3(C)[C@H](CC[C@@]4(C)[C@@H](c5ccoc5)OC(=O)[C@H]5O[C@]543)[C@@]12C [Nomilin] | -0.276 | -0.226
8 | O=C(/C=C/c1ccc(O)c(O)c1)O[C@H](Cc1ccc(O)c(O)c1)C(=O)O [Rosmarinicacid] | -0.275 | -0.328
9 | C/C=C(\C)C(=O)OC1c2c(ccc3ccc(=O)oc23)OC(C)(C)C1OC(=O)/C(C)=C/C (stereo not given) [Praeruptorin B] | -0.0992 | 0.0577
10 | C/C=C(/C)C(=O)O[C@@H]1[C@H](OC(C)=O)c2c(ccc3ccc(=O)oc23)OC1(C)C [Praeruptorin A] | -0.00436 | -0.0186
11 | O=C1CCC[C@@H]2[C@H]3CCC[N+]4([O-])CCC[C@@H](CN12)[C@@H]34 (stereo not given in full) [Oxymatrine] | 0.0707 | -0.0643
12 | COc1c(O[C@@H]2O[C@H](CO)[C@@H](O)[C@H](O)[C@H]2O)cc2oc(-c3ccc(O)cc3)cc(=O)c2c1O [Homoplantaginin] | 0.0189 ± 0.062 | 0.0763 ± 0.07
13 | CCCCCCCCCC(=O)CC(O)S(=O)(=O)O (stereo not given) [Sodium Houttuyfonate] | 0.024 | 0.102
14 | CC(=O)O[C@@H]1CC[C@@]2(C)[C@@H](CC[C@]3(C)[C@@H]2C(=O)C=C2[C@@H]4[C@@H](C)[C@H](C)CC[C@]4(C)CC[C@]23C)[C@@]1(C)C(=O)O [3-Acetyl-11-Keto-Beta-Boswellic Acid] | -0.179 | -0.0515
15 | O=C(O)/C=C/c1ccccc1 [Cinnamic Acid] | -0.0918 | 0.0721
16 | CC(=O)CCc1ccc(O)cc1 [Raspberry Ketone] | -0.163 | -0.0897
17 | CC1(C)[C@@H](O)CC[C@]2(C)[C@H]3C(=O)C=C4[C@@H]5C[C@@](C)(C(=O)O)CC[C@]5(C)CC[C@@]4(C)[C@]3(C)CC[C@@H]12 [Glycyrrhetinic Acid] | 0.0065 | 0.158
18 | COc1cc2c(=O)c(-c3ccc(O)cc3)coc2cc1O [Glycitein] | 0.0336 | 0.1
19 | CC(C)=CCc1cc2c(cc1O)O[C@H](c1ccc(O)cc1)CC2=O [Bavachin] | 0.0703 | 0.0642
20 | O=C1C[C@@H](c2ccc(O)cc2)Oc2cc(O)ccc21 [Liquiritigenin] | 0.037 | 0.142
21 | CC(C)=CCC12Oc3cc(O)ccc3C1(O)Oc1cc(O)c([C@H]3C=C(C)C[C@@H](c4ccc(O)cc4O)[C@@H]3C(=O)c3ccc(O)cc3O)c(O)c1C2=O (stereo not given in full) [Sanggenon D] | -0.0219 | -0.176
22 | Oc1ccc2c(c1)OCO2 [Sesamol] | 0.111 | 0.234
23 | Cn1c(=O)c2c(ncn2C)n(C)c1=O [Caffeine] | 0.103 | 0.0527
24 | C[C@H]1[C@H](C)CC[C@]2(C(=O)O)CC[C@]3(C)C(=CC[C@@H]4[C@@]5(C)CC[C@H](O)C(C)(C)[C@@H]5CC[C@]43C)[C@H]12 [Ursolic Acid] | 0.324 | -0.12
25 | O=C(O)c1ccccc1O [Salicylic acid] | 0.019 | 0.0351
